Laboratory results: the antibiotic and cytotoxicity screens of Wong et al. (2023)
Hit rate of the full screen: of about 39,000 compounds, about 3,300 (8.5%) were called active. Many of the other results were omitted from the sample, so actives are more common in it than they were.

system: HepG2; test: cytotoxicity call (relative viability < 0.9); conditions: 10 µM

Structure (SMILES) | cytotoxicity call
Cc1c(C(=O)Nc2ccc(Oc3ccnc4cc(OCC(C)(C)O)ccc34)c(F)c2)c(=O)n(-c2ccccc2)n1C | inactive
CO[C@@H]1CN(C)C(=O)c2cc(NC(=O)c3cc(C)on3)ccc2OC[C@@H](C)N(S(=O)(=O)c2ccccc2)C[C@H]1C | inactive
C[C@H]1CN([C@@H](C)CO)C(=O)c2cccc(NS(=O)(=O)c3ccc(Cl)cc3)c2O[C@H]1CN(C)C(=O)Nc1ccc(C(F)(F)F)cc1 | inactive
COc1ccc(S(=O)(=O)N(C)C[C@H]2OCCCC[C@H](C)Oc3ccc(NC(=O)Nc4c(C)noc4C)cc3C(=O)N([C@H](C)CO)C[C@@H]2C)cc1 | inactive
CN(C)c1nc(NCCO)c2cnn(C)c2n1 | inactive
C[C@H](CO)N1C[C@H](C)[C@@H](CN(C)Cc2ccc(Oc3ccccc3)cc2)Oc2ccc(NS(=O)(=O)c3cccs3)cc2CC1=O | inactive
O=C(NC1CC1)c1n[nH]c(=O)c2ccccc12 | inactive
CN(CC=Cc1ccccc1)Cc1cccc2ccccc12.Cl | inactive
COc1ccc(S(=O)(=O)Nc2ccc3c(c2)CC(=O)N([C@@H](C)CO)C[C@H](C)[C@H](CN(C)S(=O)(=O)c2cccs2)O3)cc1 | inactive
Cc1ccc(S(=O)(=O)N(C)C[C@H]2Oc3cc(Br)ccc3S(=O)(=O)N([C@@H](C)CO)C[C@H]2C)cc1 | inactive
CCCC#Cc1ccc2c(c1)O[C@@H](CN(C)S(=O)(=O)c1cccc(F)c1)[C@H](C)CN([C@@H](C)CO)S2(=O)=O | inactive
Cc1noc(C)c1NC(=O)Nc1ccc2c(c1)C(=O)N([C@@H](C)CO)C[C@H](C)[C@@H](CN(C)C(=O)NC(C)C)O2 | inactive
Cc1noc(C)c1S(=O)(=O)N(C)C[C@H]1Oc2ccc(NC(=O)Cc3cn(C)c4ccccc34)cc2CC(=O)N([C@H](C)CO)C[C@@H]1C | inactive
Cc1c(CN2CCN(C(=O)[C@H](C)O)CC2)sc2c(N3CCOCC3)nc(-c3cnc(N)nc3)nc12 | active
C[C@H](CO)N1C[C@H](C)[C@H](CN(C)Cc2ccc(C(=O)Nc3ccccc3N)cc2)Oc2ccc(NC(=O)Nc3ccc(F)cc3)cc2CC1=O | inactive
C[C@H]1CCCCO[C@H](CN(C)S(=O)(=O)c2ccccc2)[C@@H](C)CN([C@@H](C)CO)C(=O)c2cc(NC(=O)Nc3cccc4ccccc34)ccc2O1 | inactive
c1ccc(-c2nc3ccccc3o2)cc1 | inactive
C[C@@H]1CCCCO[C@@H](CN(C)Cc2ccc(C(F)(F)F)cc2)[C@H](C)CN([C@@H](C)CO)C(=O)c2cc(NS(=O)(=O)c3cccs3)ccc2O1 | inactive
C[C@H](CO)N1C[C@H](C)[C@H](CN(C)C(=O)NC2CCCCC2)OCCCC[C@H](C)Oc2ccc(NS(=O)(=O)c3ccccc3)cc2C1=O | active
Cc1noc(C)c1S(=O)(=O)N(C)C[C@@H]1Oc2ccc(NS(=O)(=O)c3ccccc3)cc2C(=O)N([C@H](C)CO)C[C@@H]1C | inactive
N[C@@H](Cc1ccc(F)cc1)C(=O)O | inactive
Cn1c(=O)c2c(nc(S(C)(=O)=O)n2C)n(C)c1=O | active

Structure (SMILES) | cytotoxicity call
CC(CN1c2ccccc2Sc2ccccc21)N(C)C.Cl (centres undefined) | active
Cc1ccc(S(=O)(=O)Nc2ccc3c(c2)C(=O)N([C@@H](C)CO)C[C@H](C)[C@@H](CN(C)C(=O)NC2CCCCC2)OCCCC[C@@H](C)O3)cc1 | inactive
O=C(O)/C=C/c1cnc[nH]1 | inactive
Cc1cc(O)cc2c1O[C@](C)(CCC[C@H](C)CCC[C@H](C)CCCC(C)C)CC2 | inactive
C[C@@H]1CCCCO[C@H](CN(C)Cc2ccc3c(c2)OCO3)[C@H](C)CN([C@@H](C)CO)C(=O)c2cc(NC(=O)Nc3ccc(C(F)(F)F)cc3)ccc2O1 | active
CN1C(=O)c2cc(NC(=O)c3cscn3)ccc2OC[C@@H]2O[C@H](CC(=O)N3CCOCC3)CC[C@@H]21 | inactive
C[C@H](CO)N1C[C@H](C)[C@@H](CN(C)S(=O)(=O)c2ccccc2)Oc2c(NC(=O)C3CC3)cccc2C1=O | inactive
C[C@H](CO)N1C[C@H](C)[C@H](CN(C)Cc2ccc(C(=O)Nc3ccccc3N)cc2)Oc2ccc(NS(=O)(=O)c3cn(C)cn3)cc2CC1=O | inactive
COc1ccc(NC(=O)Nc2ccc3c(c2)C(=O)N([C@@H](C)CO)C[C@@H](C)[C@H](CN(C)Cc2ccc(Oc4ccccc4)cc2)O3)cc1 | inactive
C[C@H]1CCCCO[C@H](CN(C)C(=O)C2CCCCC2)[C@@H](C)CN([C@@H](C)CO)C(=O)c2cc(NC(=O)Nc3ccc(C(F)(F)F)cc3)ccc2O1 | inactive
C[C@@H]1CCCCO[C@H](CN(C)Cc2ccc(C(=O)Nc3ccccc3N)cc2)[C@@H](C)CN([C@H](C)CO)C(=O)c2cc(NS(=O)(=O)c3cccs3)ccc2O1 | inactive
C[C@H](CO)N1C[C@H](C)[C@@H](CN(C)Cc2ccc(Cl)c(Cl)c2)Oc2ccc(NS(=O)(=O)c3ccc(F)cc3)cc2C1=O | inactive
Cc1ccc(S(=O)(=O)Nc2ccc3c(c2)C(=O)N([C@H](C)CO)C[C@H](C)[C@@H](CN(C)Cc2ccc(Oc4ccccc4)cc2)O3)cc1 | inactive
CCCC1CCC(c2ccc(OC(=O)c3ccco3)cc2)CC1 (centres undefined) | inactive
C[C@@H]1CN([C@H](C)CO)C(=O)c2cccc(NS(=O)(=O)c3cn(C)cn3)c2O[C@H]1CN(C)S(=O)(=O)c1ccccc1 | inactive
C[C@H]1CN([C@@H](C)CO)C(=O)c2cc(NC(=O)NC3CCCCC3)ccc2O[C@H]1CN(C)Cc1ccc(Oc2ccccc2)cc1 | inactive
CCN(CC)CCCCNc1ncc2cc(-c3c(Cl)cccc3Cl)c(NC(=O)NC(C)(C)C)nc2n1 | active
C[C@H](CO)N1C[C@H](C)[C@H](CN(C)Cc2ccc3c(c2)OCO3)Oc2ccc(NC(=O)C3CC3)cc2C1=O | inactive
C[C@@H]1CN([C@@H](C)CO)C(=O)c2cccc(NC(=O)Nc3ccccc3)c2O[C@H]1CN(C)Cc1ccc(C(F)(F)F)cc1 | inactive
C[C@H]1CN([C@@H](C)CO)C(=O)c2cc(NC(=O)Nc3cccc4ccccc34)ccc2O[C@@H]1CN(C)Cc1ccc(C(F)(F)F)cc1 | inactive
COc1ccccc1NC(=O)N(C)C[C@@H]1Oc2ncc(C#CCN(C)C)cc2C(=O)N([C@@H](C)CO)C[C@@H]1C | inactive
COc1ccc(S(=O)(=O)N(C)C[C@@H]2OCCCC[C@@H](C)Oc3ccc(NC(=O)Nc4ccc(F)cc4)cc3C(=O)N([C@@H](C)CO)C[C@@H]2C)cc1 | inactive

Structure (SMILES) | cytotoxicity call
C[C@@H]1CCCCO[C@@H](CN(C)C(=O)Nc2ccc(C(F)(F)F)cc2)[C@H](C)CN([C@@H](C)CO)C(=O)c2cc(NS(=O)(=O)c3ccc(F)cc3)ccc2O1 | active
CN(C)CC(=O)N[C@@H]1C=C[C@@H](CC(=O)NCCN2CCCCC2)O[C@H]1CO | inactive
CCOc1cc2ncc(C#N)c(Nc3ccc(OCc4ccccn4)c(Cl)c3)c2cc1NC(=O)/C=C/[C@H]1CCCN1C | active
CC(C)(C)c1ccc(NC(=O)c2ccc(C(C)(C)C)s2)cc1 | inactive
Cc1noc(C)c1NC(=O)Nc1cccc2c1O[C@@H](CN(C)C(=O)Nc1ccc(C(F)(F)F)cc1)[C@@H](C)CN([C@H](C)CO)C2=O | inactive
COc1ccc(CN(C)C[C@@H]2OCCCC[C@H](C)Oc3ccc(NC(=O)Nc4ccc5c(c4)OCO5)cc3C(=O)N([C@@H](C)CO)C[C@H]2C)cc1 | inactive
C[C@H](CO)N1C[C@H](C)[C@@H](CN(C)S(=O)(=O)c2ccccc2)OCCCC[C@H](C)Oc2ccc(NC(=O)CCC(F)(F)F)cc2C1=O | inactive
Cn1nc(O)c(=O)[nH]c1=S | inactive
COc1cc2c(cc1OC)-c1c(oc3c4c(ccc3c1=O)OC(C)(C)C=C4)CO2 | active
C[C@H]1CN([C@@H](C)CO)C(=O)Cc2cc(NC(=O)Nc3ccc(C(F)(F)F)cc3)ccc2O[C@@H]1CN(C)Cc1ccc(Oc2ccccc2)cc1 | inactive
Cc1ccc(S(=O)(=O)N2C[C@H](O)COC[C@@H]3O[C@@H](CC(=O)N4CCc5ccccc5C4)CC[C@H]32)cc1 | inactive
C[C@@H]1CCCCO[C@H](CN(C)C(=O)NC2CCCCC2)[C@@H](C)CN([C@H](C)CO)C(=O)c2cc(NC(=O)CCCCCC(=O)Nc3ccccc3N)ccc2O1 | inactive
C[C@@H]1CCCCO[C@@H](CN(C)CC2CCCCC2)[C@H](C)CN([C@@H](C)CO)C(=O)c2cc(NC(=O)Nc3ccc4c(c3)OCO4)ccc2O1 | inactive
C[C@H]1CN([C@@H](C)CO)C(=O)c2cc(NC(=O)Cn3cnnn3)ccc2O[C@@H]1CN(C)S(=O)(=O)c1ccc(Cl)cc1 | inactive
Cc1cc(-c2ccccc2)oc2cc3ccccc3c1-2 | inactive
O=C(N[C@@H]1C=C[C@@H](CC(=O)N2CCOCC2)O[C@@H]1CO)c1ccccn1 | inactive
Cc1cc(=O)[nH][nH]1 | inactive
C[C@@H]1C=CNN1C(=O)c1cccnc1 | inactive
C[C@H](CO)N1C[C@H](C)[C@@H](CN(C)C(=O)Nc2ccc3c(c2)OCO3)Oc2ccc(NC(=O)C3CC3)cc2CC1=O | inactive
CNC(=O)C[C@H]1CC[C@@H]2[C@H](COC[C@@H](O)CN2C(=O)c2ccc3c(c2)OCO3)O1 | active
